These results are taken from PubChem BioAssay AID743395 (Broad Institute, 2014).

The whole screen tested about 1,200 compounds, of which about 480 (40%) were called active. So high a share suggests a set chosen from earlier hits. Not all results are given here. Entries with a potency or affinity are not part of this list. Unmarked numbers belong to inactive results. No rule for the calls is given here.

The nature of this assay: viability loss in human hepatoma cells – cell-based, CellTiter-Glo luminescence, cherry-pick, set 2, cytotoxicity control, dose response (AID 743395).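 Also: 0% = neutral control wells and -100% = positive control wells.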 Conditions: HepG2 viability, CellTiter-Glo ATP luminescence, 72 h; series mostly up to 26 µM; activity change, negative = cytotoxicity: at the top concentration.
As for `Cc1ccc(NC(=O)COC(=O)CCC2CCCC2)c(Br)c1`, the “activity change, negative = cytotoxicity” value is -10.8%.
Take `COc1ccc2c3c([nH]c2c1)[C@@H](CO)N(S(=O)(=O)c1cn(C)cn1)CC31CCN(CC2CCCCC2)CC1`: the “activity change, negative = cytotoxicity” value was -1.36%.
Regarding `CCCC(=O)Nc1ccc2c(c1)C(=O)N(C)C[C@@H](OC)[C@H](C)CN(C(=O)CN1CCOCC1)[C@H](C)CO2`, the “activity change, negative = cytotoxicity” value was -4.55%.
Consider `Cc1ccc(/C=N/NC(=O)C2COc3ccccc3O2)s1` (stereo not given), for which the “activity change, negative = cytotoxicity” value is -13.9%.
For the molecule `NS(=O)(=O)c1ccc(Cl)c(S(N)(=O)=O)c1`, the “activity change, negative = cytotoxicity” value is -3.33%.
With `CCN(CC)c1ccc(/C=C(/C#N)c2nc3ccc(C)cc3[nH]2)c(OC(C)C)c1`, the “activity change, negative = cytotoxicity” value was -32.9%.
On to `Cc1cc(C)c(C(=O)NC2CCCc3c2cnn3-c2cccc(C)c2C)o1` (stereo not given), for which the “activity change, negative = cytotoxicity” value is -9.1%.
Turning to `CCNC(=S)NNC(=O)CC(C)C`, the “activity change, negative = cytotoxicity” value was -4.94%.
Regarding `O=C(/C=C/c1ccco1)NC(=S)Nc1nc(-c2ccc3ccccc3c2)cs1`, the “activity change, negative = cytotoxicity” value was -2.42%.
`CC(=O)NC(=S)Nc1ccc(NC(=S)NC(=O)/C=C/c2ccco2)cc1`: the “activity change, negative = cytotoxicity” value is -3.21%.
For the molecule `CN(C(=O)c1ccccc1C(=O)OCC(=O)Nc1ccc(S(N)(=O)=O)cc1)c1ccccc1`, the “activity change, negative = cytotoxicity” value is -17.8%.
As to `CCCCc1nc(Cl)c(CO)n1Cc1ccc(-c2ccccc2-c2nn[nH]n2)cc1`, the “activity change, negative = cytotoxicity” value was 6.61%.
Then `COCCSc1ccccc1C(=O)Nc1cc([N+](=O)[O-])ccc1OC`, with -19.6%.
Regarding `COc1cc(NC(=O)COC(=O)c2n[nH]c3ccccc23)c(C)cc1[N+](=O)[O-]`, the “activity change, negative = cytotoxicity” value is -11.9%.
As for `C=CCn1c(SCC(=O)N(C)C2CCS(=O)(=O)C2)nc2ccccc2c1=O` (stereo not given), the “activity change, negative = cytotoxicity” value is -11.1%.
In the case of `COC(=O)c1cc2c(=O)c3ccccc3oc2nc1/C=C/N(C)C`, the “activity change, negative = cytotoxicity” value was 6.84%.
As for `O=C(Cc1ccccn1)NCC[C@@H]1CC[C@H](NC(=O)Nc2ccc(C(F)(F)F)cc2)[C@H](CO)O1`, the “activity change, negative = cytotoxicity” value is 2.91%.
Regarding `CCOC(=O)C1=CN(Cc2ccco2)S(=O)(=O)NC1c1ccc(C(F)(F)F)cc1` (stereo not given), the “activity change, negative = cytotoxicity” value was -15%.
Consider `Cc1cc(C(=O)CN2C(=O)C(=O)N(Cc3ccccc3)C2=O)c(C)n1Cc1ccccc1`, for which the “activity change, negative = cytotoxicity” value is -8.93%.
`CC(C)[N+]1(C)[C@@H]2CC[C@@H]1CC(OC(=O)C(CO)c1ccccc1)C2` (stereo not given in full): the “activity change, negative = cytotoxicity” value was -13.9%.
In the case of `Cc1noc(C)c1NC(=O)N(C)C[C@H]1Oc2cc(C#CCC3CCCC3)ccc2S(=O)(=O)N([C@@H](C)CO)C[C@@H]1C`, the “activity change, negative = cytotoxicity” value is -21.9%.
In the case of `CCC1(C)Cc2ccccc2-c2nc[nH]c(=O)c21` (stereo not given) it was -19.7%; in that of `O=S(=O)(c1ccc(OCc2ccc(Br)cc2)cc1)N1CCOCC1`, 2.21%; in that of `COc1cc(C(c2sc3nc(C)nn3c2O)N2CCN(c3ccccc3)CC2)cc(OC)c1OC` (stereo not given), 20.9%.
In the case of `Cn1nnnc1N=N/C(=N/Nc1ccccc1)c1ccccc1` it was -12.8%; in that of `Cc1cccc(C(=O)NCC(=O)OCC(=O)N(C)CC(=O)Nc2ccccc2Cl)c1`, -8.28%.
In the case of `C[C@@H]1CN([C@H](C)CO)S(=O)(=O)c2ccc(C#Cc3ccccc3F)cc2O[C@H]1CN(C)C(=O)Cc1cccnc1`, the “activity change, negative = cytotoxicity” value was 21.9%.
With `C[C@H]1CN([C@@H](C)CO)S(=O)(=O)c2ccc(/C=C/c3ccccc3)cc2O[C@H]1CN(C)Cc1ccccc1`, the “activity change, negative = cytotoxicity” value was -32.4%.
In the case of `COc1ccccc1C#Cc1ccc2c(c1)O[C@@H](CN(C)Cc1cccnc1)[C@H](C)CN([C@@H](C)CO)S2(=O)=O`, the “activity change, negative = cytotoxicity” value was 5.01%.
Turning to `COc1ccccc1C#Cc1ccc2c(c1)O[C@H](CN(C)Cc1cccnc1)[C@H](C)CN([C@@H](C)CO)S2(=O)=O`, the “activity change, negative = cytotoxicity” value was -5.36%.
On to `O=C(NC1CCCCC1)c1cc(C2CC2)nn1-c1ccccc1`, for which the “activity change, negative = cytotoxicity” value was 2.5%.
On to `O=C(CNC1CCCCC1)NN=C(c1ccccc1)c1ccccc1`, for which the “activity change, negative = cytotoxicity” value was -17.1%.
As to `CC(=O)Nc1cccc(NC(=O)CN2c3cccc4cccc(c34)S2(=O)=O)c1`, the “activity change, negative = cytotoxicity” value was -14%.
With `Cc1cc(Nc2ccc(Br)cc2)nc2ccccc12`, the “activity change, negative = cytotoxicity” value is -20.8%.
Turning to `Clc1ccc(Nc2ccc3ccccc3n2)cc1`, the “activity change, negative = cytotoxicity” value was -12.5%.
On to `CC(=O)Nc1ccc(S(=O)(=O)Nc2cccc(-c3nc4cc(C)ccc4o3)c2)cc1`, for which the “activity change, negative = cytotoxicity” value is -22.7%.
As to `CC(=O)Nc1ccc(S(=O)(=O)N2c3ccccc3C(C)=CC2(C)C)cc1`, the “activity change, negative = cytotoxicity” value was -29.7%.
Consider `CCC1(C2=CCCCC2)C(=O)NC(=S)N=C1N` (stereo not given), for which the “activity change, negative = cytotoxicity” value is -1.67%.
In the case of `CCCNC(=O)N1CC2(CN(S(=O)(=O)c3cccc(OC)c3)C2)c2c(n(C)c3cc(OC)ccc23)[C@H]1CO`, the “activity change, negative = cytotoxicity” value was -5.83%.
For `N#Cc1ccc(-c2ccc(C3[C@@H]4CN(C(=O)C5CCC5)C[C@H]3N4)cc2)cc1` (stereo not given in full), the “activity change, negative = cytotoxicity” value is -25.8%.
On to `COc1cccc(-c2ccc([C@H]3[C@@H](CO)N(C(=O)c4ccccn4)[C@H]3C#N)cc2)c1`, for which the “activity change, negative = cytotoxicity” value is -1.97%.
As for `N#Cc1ccc(-c2ccc3c(c2)[C@H]2[C@H](CCN2S(=O)(=O)c2ccccc2F)[C@@H](CO)N3)cc1`, the “activity change, negative = cytotoxicity” value is -15.8%.
Turning to `Cc1cccc(S(=O)(=O)N2C[C@H]3[C@@H](c4ccccc42)[C@H](CO)N3CC2CCCC2)c1`, the “activity change, negative = cytotoxicity” value is -7.41%.
In the case of `CCOC(=O)/C(=C/C=C1\Sc2cc(C)c(C)cc2N1CC)C(C)=O`, the “activity change, negative = cytotoxicity” value is -4.04%.
Turning to `COCC(C)n1c(SCC(=O)N2CC(=O)Nc3ccccc32)nc2ccccc2c1=O` (stereo not given), the “activity change, negative = cytotoxicity” value was -14.5%.
Take `CCN(CC(=O)Nc1c(F)cccc1F)C(=O)C1CC1`: the “activity change, negative = cytotoxicity” value is -0.756%.
Then `CN(c1ccc(OCCOc2ccccc2Cl)cc1)S(=O)(=O)c1ccccc1`, with -26.7%; and `O=C1c2cccc3c(N4CCCCC4)ccc(c23)C(=O)N1c1cccc(O)c1`, with -8.5%; and `Cn1c(=O)c(NC2CCCCC2)c2c3c(cccc31)C(=O)c1ccccc1-2`, with 5.22%.
In the case of `Cc1cccc(C(=O)N(Cc2ccco2)c2c(N)n(Cc3ccccc3)c(=O)[nH]c2=O)c1`, the “activity change, negative = cytotoxicity” value was -0.07%.
For `O=C(COC(=O)/C=C/c1ccccc1Cl)NC(=O)NCc1ccccc1`, the “activity change, negative = cytotoxicity” value is -17.1%.
Turning to `CC1CN(S(=O)(=O)c2ccc(C(=O)Nc3ccccc3F)cc2)CC(C)O1` (stereo not given), the “activity change, negative = cytotoxicity” value is -17.4%.
As to `COc1ccccc1N(C)S(=O)(=O)c1ccc(C(=O)Nc2nccs2)cc1`, the “activity change, negative = cytotoxicity” value is -9.42%.
As for `c1ccc(-c2csc(NC3=NCCCCC3)n2)cc1`, the “activity change, negative = cytotoxicity” value is -1.28%.
In the case of `CCn1c(SCC(=O)N/N=C/c2ccc(O)c(OC)c2)nc2ccccc21` it was 0.421%.
Take `CCOc1cc(OCC)c(C(C)=O)cc1OCC`: the “activity change, negative = cytotoxicity” value was 4.37%.
Then `COc1cccc2c1C(=O)C=C(C)C2=O`, with -10.7%.
As to `Cc1ccc(NC(=O)c2ccc(Cl)c(S(=O)(=O)Nc3c(C)n(C)n(-c4ccccc4)c3=O)c2)cc1Cl`, the “activity change, negative = cytotoxicity” value is 0.196%.
On to `O=c1[nH]c(CN2CCN(c3ccc(O)cc3)CC2)nc2scc(-c3ccc(Cl)cc3)c12`, for which the “activity change, negative = cytotoxicity” value is -28.1%.
Take `CCOC(=O)N1CCN(C(=O)C2CCC(=O)N(CCCN3CCCC3=O)C2)CC1` (stereo not given): the “activity change, negative = cytotoxicity” value is 4.66%.
